The nature of experiment [1]: qHTS assay to identify small molecule antagonists of the estrogen receptor alpha (ER-alpha) signaling pathway using the BG1 cell line in the presence of 0.1 nM 17-beta-estradiol - cell viability counter screen (AID 1259241). Also: nearly all actives have a fitted effect of over 40% in size. Also: potency is read from the fitted curve at half-maximal effect. An outline of the steps:
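In this screen, hormone-deprived VM7Luc4E2 cells were seeded at 4,000 per well, dosed with compound and 0.1 nM estradiol final, and incubated 22 hr at 37C and 5% CO2; fluorogenic live-cell protease signal reported viability.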
(qHTS replaces the single test concentration by a dilution series.)

Experiment [2] can be described thus: qHTS assay to identify small molecule antagonists of the androgen receptor (AR) signaling pathway using the MDA cell line in the presence of 0.5 nM R1881 - cell viability counter screen (AID 1259242). Also: nearly all actives have a fitted effect of over 45% in size. Also: potency is read from the fitted curve at half-maximal effect. An outline of the steps: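 Cells seeded at 3,000/well and allowed 5 hr at 37C, 0% CO2 before compound transfer and R1881 (0.5 nM final) addition; 16 hr later, live-cell protease fluorescence indicated cytotoxicity.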

The target of experiment [3] is Androgen receptor (Homo sapiens) (UniProt P10275). Briefly: qHTS assay to identify small molecule antagonists of the androgen receptor (AR) signaling pathway using the MDA cell line in the presence of 0.5 nM R1881 (AID 1259243). Also: nearly all actives have a fitted effect of over 50% in size. Also: potency is read from the fitted curve at half-maximal effect. An outline of the steps: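 Luminescence from an AR/GR-responsive MMTV-luciferase construct in MDA-kb2 breast carcinoma cells, read 30 min after ONE-Glo, following 16 hr co-treatment with compounds and 0.5 nM R1881.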

Experiment [4] concerns the target Estrogen receptor (Homo sapiens) (UniProt P03372). In words: qHTS assay to identify small molecule antagonists of the estrogen receptor alpha (ER-alpha) signaling pathway using the BG1 cell line in the presence of 0.1 nM 17-beta-estradiol (AID 1259244). Also: nearly all actives have a fitted effect of over 50% in size. Also: potency is read from the fitted curve at half-maximal effect. An outline of the steps:
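Luciferase signal from VM7Luc4E2 ERE-reporter cells, co-dosed with test compound and 0.1 nM final 17beta-estradiol for 22 h, read with ONE-Glo.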

The nature of experiment [5]: qHTS assay to identify small molecule phospholipidosis (PLD) inducers (AID 1259344; active = well fitted curve in the direction sought with a large enough effect; an effect the other way counts as inactive or inconclusive). An outline of the steps:
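After 4 h attachment on collagen I, HepG2 cells were dosed with compound alongside LipidTOX Red, kept 24 h at 37 C, fixed, and imaged for lamellar phospholipid pits.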

The nature of experiment [6]: qHTS assay to identify small molecule HDAC inhibitors (AID 1259364). Also: potency is read from the fitted curve at half-maximal effect.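 Also: wild-type HCT-116 cells with endogenous class I/II HDAC activity; nearly all actives have a fitted effect of over 45% in size.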 An outline of the steps: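 HCT-116 wt cells, 1,500/well, overnight attach. Compounds (DMSO) 2 h, 37 °C. HDAC-Glo I/II, 30 min RT. Luminescence.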
Experiment [7] is described as follows: qHTS assay to identify small molecule HDAC inhibitors - cell viability counter screen (AID 1259365). Also: series mostly up to about 92 µM; nearly all actives have a fitted effect of over 50% in size. An outline of the steps: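 Measured quantity is CellTiter-Glo luminescence from wild-type HCT-116 cells after compound incubation of 2hr at 37C, 5% CO2; reagent developed 30min at room temperature.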
Experiment [8] is described as follows: qHTS assay to identify small molecule agonists of the sonic hedgehog signaling (Shh) pathway - cell viability counter screen (AID 1259366). Also: nearly all actives have a fitted effect of over 50% in size. Also: potency is read from the fitted curve at half-maximal effect. An outline of the steps: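 In quantitative high-throughput format, 3T3 Gli1-Luc cells were exposed to compounds for 24hr and multiplexed for viability using CellTiter-Fluor, incubated 1hr at 37C before the fluorescence read.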

A short description of experiment [9]: qHTS assay to identify small molecule antagonists of the sonic hedgehog signaling (Shh) pathway - cell viability counter screen (AID 1259367). Also: nearly all actives have a fitted effect of over 55% in size. Also: potency is read from the fitted curve at half-maximal effect. An outline of the steps:
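Conditioned medium drove Shh signaling in 3T3 Gli1-Luc cells exposed to compounds at 37C and 5% CO2. Viability was determined from CellTiter-Fluor fluorescence, with reagent incubated 1 hr after 23 hr of treatment.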

Experiment [10] can be described thus: qHTS assay to identify small molecule agonists of the sonic hedgehog signaling (Shh) pathway (AID 1259368; calls by dose curve;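 also: NIH/3T3-derived 3T3Gli1-Luc cells carrying a stable Gli1-driven firefly luciferase reporter; series mostly up to about 92 µM; nearly all actives have a fitted effect of over 15% in size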). An outline of the steps: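 Following a 24 hr incubation with DMSO-dissolved compounds at 37 C, 5% CO2, Gli1-Luc NIH/3T3-derived cells received luciferase reagent for 30 min at room temperature prior to luminescence measurement.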

SMILES strings stand for the structures. Several values for one entry are separate records, joined by “and”; a condition that tells them apart may be missing. Equal values may be shown once. Records with an inconclusive call do not appear. A structure can be active in one record and inactive in another. Activity calls are given as the source filed them. Unless noted, calls follow the shape of the dose curve; as a rule, active = well fitted curve in the direction sought with a large enough effect in the repeat runs; inconclusive = weak or mixed curves; inactive = no such curve, though single readings can be large; an effect the other way counts as inactive or inconclusive.

Estrogen receptor (Homo sapiens), sequence (P03372 whole entry, looked up): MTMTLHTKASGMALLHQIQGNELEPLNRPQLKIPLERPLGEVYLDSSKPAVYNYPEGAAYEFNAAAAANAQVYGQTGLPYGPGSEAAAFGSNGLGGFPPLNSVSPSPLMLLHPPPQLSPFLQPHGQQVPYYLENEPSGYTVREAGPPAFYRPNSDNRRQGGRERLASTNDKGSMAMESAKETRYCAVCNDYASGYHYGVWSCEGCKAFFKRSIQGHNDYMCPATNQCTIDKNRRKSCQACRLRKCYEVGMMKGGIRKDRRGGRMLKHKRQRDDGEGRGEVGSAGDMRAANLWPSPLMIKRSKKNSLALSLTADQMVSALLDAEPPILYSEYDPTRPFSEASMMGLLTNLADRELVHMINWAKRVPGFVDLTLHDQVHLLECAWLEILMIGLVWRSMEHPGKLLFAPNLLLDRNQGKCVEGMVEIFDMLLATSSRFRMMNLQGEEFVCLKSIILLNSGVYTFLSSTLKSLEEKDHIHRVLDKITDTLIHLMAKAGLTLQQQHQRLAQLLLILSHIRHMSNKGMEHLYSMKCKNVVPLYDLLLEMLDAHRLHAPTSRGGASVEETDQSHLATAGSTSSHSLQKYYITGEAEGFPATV
Androgen receptor (Homo sapiens), sequence (P10275 whole entry, looked up): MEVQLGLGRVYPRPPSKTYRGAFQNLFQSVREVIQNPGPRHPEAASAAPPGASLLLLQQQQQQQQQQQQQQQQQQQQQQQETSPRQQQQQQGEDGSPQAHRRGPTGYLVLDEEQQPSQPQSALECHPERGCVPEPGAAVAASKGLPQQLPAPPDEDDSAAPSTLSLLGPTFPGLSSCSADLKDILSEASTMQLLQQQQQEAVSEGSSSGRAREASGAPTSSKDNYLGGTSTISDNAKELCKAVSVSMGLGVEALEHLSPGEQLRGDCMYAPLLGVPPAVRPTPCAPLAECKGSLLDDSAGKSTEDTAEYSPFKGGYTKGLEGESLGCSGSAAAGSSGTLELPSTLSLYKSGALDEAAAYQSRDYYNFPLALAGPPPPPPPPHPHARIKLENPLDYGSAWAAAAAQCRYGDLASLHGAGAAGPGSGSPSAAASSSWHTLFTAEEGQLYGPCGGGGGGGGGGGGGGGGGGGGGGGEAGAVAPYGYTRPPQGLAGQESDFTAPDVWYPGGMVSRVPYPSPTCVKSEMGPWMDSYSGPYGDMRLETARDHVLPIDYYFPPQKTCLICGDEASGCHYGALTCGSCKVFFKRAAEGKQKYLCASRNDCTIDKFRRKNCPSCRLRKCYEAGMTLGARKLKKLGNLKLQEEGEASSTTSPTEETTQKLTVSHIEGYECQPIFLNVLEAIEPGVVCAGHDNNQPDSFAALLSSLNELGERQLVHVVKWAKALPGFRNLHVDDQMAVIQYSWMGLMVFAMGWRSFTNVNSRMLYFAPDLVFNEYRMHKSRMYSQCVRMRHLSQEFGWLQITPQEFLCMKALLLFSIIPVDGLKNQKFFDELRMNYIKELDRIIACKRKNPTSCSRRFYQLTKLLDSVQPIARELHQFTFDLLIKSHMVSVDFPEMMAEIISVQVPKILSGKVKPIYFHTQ

Take `CC(=O)Oc1ccc(C(c2ccc(OC(C)=O)cc2)c2ccccn2)cc1`: the Potency is 750 nM (active) in experiment [1]; 171 nM (active) and 1.19 µM (active) in experiment [3]; 54.2 nM (active) and 944 nM (active) in experiment [4]. The Potency result in experiment [2], in [5], in experiment [6], in experiment [8] and in experiment [9] was “inactive” each time. In [7], the molecule was classed as inactive.
Take `COc1ccc2nc(N)sc2c1`: the Potency entry in experiment [1], in [2], in experiment [3], in experiment [4], in experiment [8] and in experiment [9] was “inactive” in each case. Also, in experiment [10], the Potency entry was “inactive”. In experiment [6], the Potency is 27.3 µM (active) and 24.3 µM (active). Further, the call in [7] was inactive.
With `COC(=O)CC(=O)OC`, the Potency result in experiment [1], in experiment [2], in experiment [4], in [6] and in [8] was “inactive” in each case. Further, in experiment [7], the result was inactive.
In the case of `OCCNCCO`, the Potency result in experiment [1], in experiment [2], in experiment [4], in experiment [6], in [8] and in experiment [9] was “inactive” throughout. Moreover, the Potency result in experiment [10] is “inactive”. Moreover, the molecule was called inactive in experiment [7].
Take `CC[C@]12CCCN3CCc4c(n(c5ccccc45)[C@@](O)(C(=O)OC)C1)[C@@H]32`: the Potency entry in experiment [1], in [2], in [3], in experiment [5], in [6] and in experiment [8] was “inactive” in each case. Moreover, the Potency entry in experiment [9] and in [10] was “inactive” throughout. Further, in experiment [7], the outcome was inactive.
`COc1ccc(-c2coc3cc(O)cc(O)c3c2=O)cc1`: the Potency result in experiment [1], in experiment [4], in [8], in experiment [9] and in experiment [10] was “inactive” each time. Besides, the Potency in experiment [2] is 54.9 µM (active) and inactive; in experiment [6], 21.9 µM (active) and 17.2 µM (active). Also, in experiment [7], the molecule was called inactive.
For `CN(C)/N=N/c1nc[nH]c1C(N)=O`, the Potency entry in [1], in experiment [2], in experiment [4], in [5], in experiment [6] and in experiment [8] was “inactive” throughout. The Potency result in [9] and in experiment [10] was “inactive” each time. For the same molecule, in experiment [7], the result was inactive.
Take `O=C(O)CCCC(=O)O`: the Potency entry in experiment [1], in [2], in experiment [4], in experiment [6], in [8] and in experiment [9] was “inactive” in each case. For the same molecule, the Potency entry in experiment [10] is “inactive”. For the same molecule, the molecule was classed as inactive in [7].
For the molecule `C=CN1CCCC1=O`, the Potency entry in [1], in [2], in experiment [4], in [6] and in [8] was “inactive” each time. For the same molecule, the molecule was classed as inactive in experiment [7].
With `O=Cc1ccccc1C=O`, the Potency result in [1], in experiment [2], in experiment [4], in [5] and in [6] was “inactive” throughout. The Potency in experiment [3] is 54.5 µM (active) and inactive; in [8], 61.1 µM (active) and inactive; in [9] it was 54.5 µM (active) and inactive. Further, in experiment [7], the outcome was inactive.
With `OC[C@@H](O)[C@@H](O[C@@H]1O[C@H](CO)[C@H](O)[C@H](O)[C@H]1O)[C@H](O)[C@@H](O)CO`, the Potency entry in [1], in experiment [2], in experiment [4], in [5], in experiment [6] and in [8] was “inactive” throughout. In addition, the Potency result in experiment [9] was “inactive”. Besides, in [7], the result was inactive.
Turning to `CCCCCC1C(=O)CCC1CC(=O)OC` (stereo not drawn), the Potency entry in [1], in [2], in [4], in experiment [6], in experiment [8] and in experiment [9] was “inactive” each time. For the same molecule, the Potency entry in experiment [10] is “inactive”. Moreover, the molecule was called inactive in experiment [7].
Consider `CCC/C=C/C=O`, for which the Potency result in [1], in experiment [2], in experiment [3], in experiment [4], in experiment [6] and in experiment [8] was “inactive” each time. Also, the Potency result in [9] and in experiment [10] was “inactive” throughout. Moreover, in [7], the outcome was inactive.
`CC(=O)O[C@]1(C(C)=O)CC[C@H]2[C@@H]3C=C(Cl)C4=CC(=O)CC[C@]4(C)[C@H]3CC[C@@]21C`: the Potency result in experiment [1], in experiment [2], in experiment [4], in [5], in experiment [6] and in [8] was “inactive” throughout. In experiment [10], the Potency result was “inactive”. Besides, the molecule was classed as inactive in experiment [7].
Consider `NCCOCCO`, for which the Potency result in [1], in experiment [2], in experiment [4], in [6] and in [8] was “inactive” in each case. Besides, the outcome in experiment [7] was inactive.
Turning to `CCCCCCCC/C=C\CCCCCCCC(=O)O`, the Potency entry in experiment [1], in experiment [2], in experiment [4], in experiment [5], in [6] and in [8] was “inactive” throughout. In addition, the Potency result in experiment [9] was “inactive”. Also, the molecule was called inactive in experiment [7].
With `Cc1ccc(/C(=C\CN2CCCC2)c2ccccn2)cc1`, the Potency result in [2], in experiment [4], in experiment [5], in experiment [6] and in experiment [8] was “inactive” in each case. In addition, in experiment [7], the call was inactive. Besides, the Potency in experiment [9] is 36.2 µM (active) and inactive.
For the molecule `FC(F)(F)C(Cl)Br` (stereo not drawn), the Potency entry in [2], in [4], in [5], in [6], in [8] and in [9] was “inactive” in each case. For the same molecule, the result in [7] was inactive.
For `Nc1ccc2c(c1)C(=O)c1ccccc1C2=O`, the Potency entry in experiment [2], in [4] and in experiment [8] was “inactive” each time. Also, the Potency in experiment [6] is 951 nM (active) and 770 nM (active). Besides, the outcome in [7] was inactive.
In the case of `Oc1c(Cl)ccc(Cl)c1Cl`, the Potency entry in experiment [2], in [4], in [6], in [8] and in experiment [10] was “inactive” in each case. The call in experiment [7] was inactive.
Regarding `CC(=O)[C@H]1CC[C@H]2[C@@H]3CC=C4C[C@@H](O)CC[C@]4(C)[C@H]3CC[C@]12C`, the Potency entry in [2], in [4], in experiment [6], in experiment [8] and in experiment [10] was “inactive” throughout. Besides, the call in experiment [7] was inactive.
As for `Nc1cc(Cl)c(N)c(Cl)c1`, the Potency entry in experiment [2], in [4], in [6] and in experiment [8] was “inactive” each time. Also, the result in [7] was inactive.
For `C=C[Si](OCCOC)(OCCOC)OCCOC`, the Potency entry in [2], in experiment [4], in experiment [6], in experiment [8], in experiment [9] and in [10] was “inactive” in each case. Moreover, the molecule was classed as inactive in experiment [7].
For `CC(=O)O[C@]1(C(C)=O)CC[C@H]2[C@@H]3C=C(C)C4=CC(=O)CC[C@]4(C)[C@H]3CC[C@@]21C`, the Potency result in experiment [2], in experiment [4], in experiment [5], in [6], in experiment [8] and in [10] was “inactive” each time. In addition, the result in experiment [7] was inactive.

Values taken from PubChem BioAssay (Tox21).
